# Measured values reported in PubChem BioAssay AID488862 (Broad Institute, 2010).
# The campaign covered roughly 340,000 compounds. About 1,200 (0.35%) were called active. The list comes from a sample in which actives are over-represented; it also holds similar structures and randomly drawn compounds. Unmarked numbers belong to inactive results. No stated cut-off is given here; in the data, active means inhibition above about 52%; inactive means the rest.
# Experiment: inhibition of PrP 5' UTR reporter expression (AID 488862); further: 0 = median of the neutral control wells
# Settings: cell-based PrP 5' UTR mRNA reporter, plate reader; stronger effect = higher value; concentration not given here
row,Structure (SMILES),inhibition
1,Nc1ccc(OCC(O)C[n+]2ccc(CCS(=O)(=O)[O-])cc2)cc1 (stereo not given),78.9% (active)
2,CC12CCC3C(CCC4CC(=O)CCC43C)C1CC(=NO)C2=O (stereo not given),52% (active)
3,CS(=O)(=O)N(CC(=O)N1CCOCC1)c1ccc2c3c(cccc13)CC2,-19.4%
4,O=S(=O)(c1ccc(Br)cc1)c1nc(-c2ccccc2)oc1N1CCOCC1,-6.56%
5,COc1ccccc1C1C2=C(COC2=O)Nc2cc3c(cc21)OCO3 (stereo not given),65.7% (active)
6,COc1ccc(C(=O)C2CCCN(C(=O)c3cnsn3)C2)c(C)c1 (stereo not given),-10.1%
7,Cc1ccc(-c2cccc([C@H]3[C@@H]4C=CC[C@@H](C)[C@@H]4C(=O)N3Cc3ccccc3)c2)cc1,61.8% (active)
8,CCOc1ccc(N/C=C/C(=O)c2cc(OC)c(OC)c(OC)c2)cc1,-105%
9,COc1ccccc1CNC(=O)CSc1nc(=O)n(Cc2ccncc2)c2c1CCC2,10.7%
10,COc1ccc(NC(=O)CN(C)C(=O)c2ccc(NC3CC3)c([N+](=O)[O-])c2)cc1,-13.7%
11,CC1=NCCN1S(=O)(=O)c1cccc([N+](=O)[O-])c1,-44.4%
12,CCN(CCn1cccn1)C(=O)CC1C(=O)NCCN1Cc1cccc(OC)c1OC (stereo not given),-9.29%
13,CC(C)(C)c1ccc(Oc2ccc(N)cc2)cc1,64.6% (active)
14,COc1cc([N+](=O)[O-])ccc1NC(=S)N1CCN(c2ccccn2)CC1,60.8% (active)
15,COc1cc(C=NNC(=O)c2cccnc2)ccc1OC(=O)c1ccccc1F,-15.7%
16,O=C(CN1C(=O)c2ccccc2S1(=O)=O)N1CCc2ccccc21,62.6% (active)
17,Cc1cccc([C@@H]2[C@@H]3C(=O)N(Cc4ccccc4)C(=O)[C@@H]3[C@]3(C)C(=O)N(c4ccc(Br)cc4)C(=O)N23)c1,-3.38%
18,CC(C)(C)c1ccc(/C=C2\SC(=O)N=C2N)cc1,36.2%
19,CCOc1ccc(N/C=C/C(=O)c2ccccc2)cc1,-1.68%
20,CCCS(=O)(=O)N1CCN(C(=O)c2cccs2)CC1,-11%
21,CCOC(=O)c1c(/N=C/c2cc(C)ccc2O)sc2c1CCC2,-12.5%
22,CN(CCO)c1ccc(/C=N/Nc2nncc3ccccc23)cc1,79.8% (active)
23,CSc1nnc2ccc(-c3ccc(C)cc3)nn12,0.671%
24,Cc1ccc(-c2cc(N)on2)cc1,-33%

row,Structure (SMILES),inhibition
1,CC1CCc2sc(C(=O)N/N=C/C3CCCCC3)cc2C1 (stereo not given),1.9%
2,O=C(c1ccc2c(c1)C(=O)N(Cc1ccncc1)C2=O)N1CCN(S(=O)(=O)c2ccc(OC(F)(F)F)cc2)CC1,-12.7%
3,CN(C)c1ccc(CNC(=O)CN2C(=O)COc3ccc(S(=O)(=O)N4CCCC4)cc32)cc1,-1.62%
4,CCOc1ccc2sc(NS(=O)(=O)c3ccc(N)cc3)nc2c1,-14.4%
5,O=C(NCc1ccco1)c1ccc([N+](=O)[O-])cc1Cl,-16.6%
6,COc1cccc2c1OCC1COc3c(c(=O)n(C)c(=O)n3C)C21 (stereo not given),-23.4%
7,COc1cc(SC)ccc1C(=O)N(Cc1ccccc1)c1ccccc1,-4.63%
8,CC(=NCc1ccc2c(c1)OCO2)C1=C(O)c2ccccc2C1=O,1.49%
9,Clc1ccc2nc(-c3ccccc3)nc(C(Cl)Cl)c2c1,92.7% (active)
10,CC1(C)C[C@H]2C3=CCC4[C@@]5(C)CC[C@H](O)[C@](C)(CO)C5CC[C@@]4(C)[C@]3(C)C[C@@H](O)[C@@]2(CO)[C@@H](O)[C@@H]1O (stereo not given in full),-7.8%
11,COc1cccc(NC(=O)N2CCCC2C(=O)NC2CCCCC2)c1 (stereo not given),-31.7%
12,c1c2c(cc3sc(N4CCCCC4)nc13)OCCO2,76.1% (active)
13,Cc1ccccc1N1C(=O)C2ON(c3ccccc3)C(c3ccncc3)C2C1=O (stereo not given),-40.3%
14,Cc1noc(C)c1COC(=O)Cn1c(C)nc2ccccc21,-15.5%
15,Cc1ccc(S(=O)(=O)Nc2nc3ccccc3s2)cc1[N+](=O)[O-],57.4% (active)
16,CCCC(=O)n1nc(NCc2ccc(OC)cc2)nc1NCc1ccc(OC)cc1,-14.7%
17,C/C(=N\Nc1nncc2ccccc12)c1ccc(Cl)c([N+](=O)[O-])c1,-45.7%
18,O=C(NCc1ccccc1CN1CCCC1)c1cccc(S(=O)(=O)Nc2ccc(F)cc2)c1,-16.1%
19,CCn1c(SCC(=O)NC2CC2)nnc1-c1ccccc1OC,3.39%
20,O=C1C(=O)N(c2ccccc2)C(c2ccccc2)C1c1ccccc1 (stereo not given),-4.98%
21,COc1ccccc1-c1nnc2n1N=C(c1ccc(OC(F)F)c(OCC3CC3)c1)CS2,-3.8%
22,COc1ccccc1CNS(=O)(=O)c1ccc(C)cc1,-15.1%
23,CSc1nc(N(C)NC(=O)c2cccc(C)c2)c2ccccc2n1,30.9%
24,O=C(Nc1ccc2c(c1)OCCO2)c1ccoc1,-45.1%

row,Structure (SMILES),inhibition
1,NC(=O)CC(NC(=O)Cc1ccc(Br)cc1)c1ccc(NC2CC3CCC2C3)c([N+](=O)[O-])c1 (stereo not given),-22.9%
2,CC(=O)c1ccc(Oc2cc(C)nc(-n3nc(C)cc3C)n2)cc1,63.6% (active)
3,O=C(Nc1ccc(Br)cn1)C1CCN(S(=O)(=O)c2cccs2)CC1,-7.76%
4,O=C(C1=C[C@H](c2coc3ccccc3c2=O)C[C@H](OCc2ccc(CO)cc2)O1)N1CCOCC1,-9.97%
5,C[C@]12CCC3C(CC[C@H]4[C@H](O)[C@H](O)CC[C@]34C)C1CCC2=O (stereo not given in full),-23.5%
6,N#C/C=C\Oc1ccc(Cl)cc1N,-13%
7,COc1ccc(CCNS(=O)(=O)c2ccc(Cl)s2)cc1OC,6.31%
8,N#Cc1nc(N)nc(N(c2ccccc2)c2ccccc2)n1,-20.2%
9,O=C(Nc1ccc(N2CCN(C(=O)C3CC3)CC2)cc1)c1cccs1,-16.9%
10,Cc1ccc(-c2cc(C(=O)NCc3cn(C)nc3C)c3cc(Br)ccc3n2)cc1,-28.8%
11,CCCc1ccc(OCC(O)CN2CCN(C(=O)OCC)CC2)cc1 (stereo not given),-12.3%
12,CCOC(=O)N1CCC(N2Cc3cccc(C(=O)Nc4c(C)cccc4CC)c3C2=O)CC1,-4.9%
13,COc1cccc(/C=N\Nc2nncc(-c3ccccc3)n2)c1,-63.5%
14,COc1ccc(N(C(=O)c2ccc(C)cc2)S(=O)(=O)c2cccs2)cc1,-6.19%
15,CNC(=S)N1CCN(c2ccccn2)CC1,2.28%
16,O=C(CSC1c2ccccc2-c2ccccc21)N/N=C/c1ccccc1,9.76%
17,CC(C)CC[n+]1ccn(C2=C([O-])c3ccccc3C(=O)/C2=N\S(=O)(=O)c2ccccc2)c1,-17.3%
18,COc1ccc(OC)c(S(=O)(=O)Nc2cccc(-c3ccc4nncn4n3)c2)c1,-13.4%
19,O=C(NCCCN1CCOCC1)c1ccccc1NS(=O)(=O)c1ccc(Br)cc1,-22.1%
20,Cc1ccc(/C=N/NC(=O)COc2ccccc2-c2ccccc2)cc1,70% (active)
21,COC(=O)N1CN(C(=O)OC)CN(C(=O)OC)C1,-16.8%
22,CCCCNCCS(=O)(=O)NCc1ccccc1,-9.61%
23,COc1cccc2c1C(=O)c1c(O)c3c(c(O)c1C2=O)CC(O)(C(C)=NNC(=O)c1ccc(Cl)c(Cl)c1)CC3OC1CC(N)C(O)C(C)O1 (stereo not given),81% (active)
24,O=C(O)c1cccnc1NC1CCCC1,-17.1%

row,Structure (SMILES),inhibition
1,O=C(c1cccs1)n1nc(NCc2ccccc2)nc1NCc1ccccc1,-11.8%
2,COCC(C)n1c(C)cc(C(=O)CSc2cc(C)c3ccccc3n2)c1C (stereo not given),-11.2%
3,Cc1c(CN2CCCC(C(=O)c3cccc(Cl)c3)C2)c(=O)n(-c2ccccc2)n1C (stereo not given),-12.1%
4,Cc1noc(C)c1S(=O)(=O)Nc1ccc(C(=O)N2CCN(c3ccc(F)cc3)CC2)cc1,44.2%
5,COc1ccc(C(C)=O)cc1CSc1nc2nc(C)cc(C)n2n1,3.27%
6,Cc1ccc(S(=O)(=O)N(C)CC(=O)N2CCc3ccccc32)cc1,-9.45%
7,Cc1cc(NC(=O)CCC(=O)N(CC(=O)NC2CCCC2)c2ccc(F)cc2)no1,-5.73%
8,O=C(CSc1cccc[n+]1[O-])NCCCc1ccccc1,-19.4%
9,CCOc1ccc(Br)cc1S(=O)(=O)Nc1ccc(S(=O)(=O)Nc2cc(C)on2)cc1,-17.7%
10,O=C(COC(=O)c1ccccc1C(=O)N1CCN(c2ccccc2)CC1)NCc1ccccc1,-7.33%
11,O=C(C1=C[C@H](c2ccc(C(F)(F)F)cc2)C[C@H](OCc2ccc(CO)cc2)O1)N1CCN(Cc2ccccc2)CC1,-14.3%
12,Cc1ccc(N(C(=O)C(F)(F)F)C(C(=O)NC2CCCCC2)c2ccncc2)cc1C (stereo not given),-20.4%
13,COc1ccc(C(=O)/C=C/Nc2ccccn2)cc1,66% (active)
14,COc1cccc2c1OCC(C(=O)NCc1ccc(Cl)cc1Cl)=C2,-13%
15,NC(N)=Nc1nc(-c2ccccc2)c2cc(Cl)ccc2n1,-17.4%
16,O=C(OCC(=O)N1CCN(C(=O)c2ccco2)CC1)c1c(Cl)cccc1Cl,-17%
17,CCOc1cc(NC(=O)CCl)c(OCC)cc1NC(C)=O,-34.2%
18,Cc1cc(Nc2ccccc2)n(C(=O)c2ccc(N)cc2)n1,67.9% (active)
19,CC(C)C(NC(=O)OCc1ccccc1)C(=O)OCC(=O)N1C(C)CCCC1C (stereo not given),-20.8%
20,CC1=C(C)CC(C(=O)NNC(=O)c2ccccc2O)C(C(=O)O)C1 (stereo not given),-11.4%
21,Cc1nc2c(-c3ccc(F)cc3)c(C)nn2c(C)c1CCC(=O)N1CCN(c2ccccn2)CC1,4.39%
22,CCC(C)(O)C(=O)OC1C(=O)OC2CC3C(C)=CC(=O)C(O)C3(C)C3C4(O)OCC23C1C(C)C4O (stereo not given),78.9% (active)
23,COc1ccc(OC)c(Cc2cnc3nc(N)nc(N)c3c2C)c1,65.3% (active)
